# Assay outcomes: PubChem, several laboratories
# PP5 inh = PP5 (human) phosphatase inhibition; inhibition, % at 6.7 µM; actives 0.18% (n = 320,000); purified PP5c, OMFP substrate fluorescence;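 active means inhibition above the campaign's mean inhibition across all tested compounds plus 3 SD, cut at about 9.5% in these data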;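 further: 0% = DMSO only and 100% = 100 µM cantharidin control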
# PP1 counter = counter-screen for PP5 inhibitors: inhibitors of human PP1-alpha; inhibition, % at 6.7 µM; actives 0.9% (n = 320,000); purified PP1alpha, OMFP fluorescence; AID 2235;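 active means inhibition above the mean inhibition of all tested compounds plus 3 SD, computed separately for each screening campaign, cut at about 15% in these data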
# PREPL inh = inhibits the human prolyl oligopeptidase-like enzyme; Q4J6C6; recombinant PREPL, fluorescence polarization activity-based probe; inhibition, % at 5.96 µM; actives 0.68% (n = 320,000); AID 2751; in the data active means inhibition above about 43%;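 further: 0% = enzyme with DMSO and 100% = wells lacking enzyme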
# NadD inh = blocks S. aureus nicotinate mononucleotide adenylyltransferase | inhibition, % at 20 µM | purified NadD enzyme, colorimetric absorbance read-out | AID 602399 | actives 0.78% (n = 360,000); in the data active means inhibition above about 26%
# Rpn11 block = inhibitors of human proteasome Rpn11 | inhibition, % at 20 µM | actives 0.59% (n = 360,000) | human 26S proteasome, Ub4-pepOG fluorescence polarization; 20S core pre-blocked with epoxomicin | O00487;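 active means inhibition at 20 µM, scaled to each plate's controls, above about 33%, limit read from the data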
# Target sequence (O00487 whole entry, looked up): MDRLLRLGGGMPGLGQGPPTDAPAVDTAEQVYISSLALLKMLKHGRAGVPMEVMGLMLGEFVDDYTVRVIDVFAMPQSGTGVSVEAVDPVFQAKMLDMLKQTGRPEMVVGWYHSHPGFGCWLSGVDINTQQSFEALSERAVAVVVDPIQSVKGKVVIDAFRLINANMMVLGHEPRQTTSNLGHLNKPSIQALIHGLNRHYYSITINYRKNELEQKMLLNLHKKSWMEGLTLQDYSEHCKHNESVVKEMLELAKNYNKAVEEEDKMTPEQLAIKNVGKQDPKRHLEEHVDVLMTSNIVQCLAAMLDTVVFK
# PP1 inh confirm = human PP1 phosphatase inhibition, confirmation; shares compounds with PP1 counter; purified PP1alpha, OMFP substrate fluorescence; inhibition, % at 6.7 µM; actives 52% (n = 1,900); AID 2358;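 active means mean PP1 inhibition above a set limit taken from the earlier primary screen, cut at about 15% in these data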
# PP5 counter = PP5 phosphatase inhibition, counter-screen for PP1 inhibitors; shares compounds with PP1 counter; purified PP5c, OMFP fluorescence; inhibition, % at 6.7 µM; actives 4% (n = 1,900);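 active means mean PP5 inhibition over triplicate wells above about 9.5% taken from the earlier PP1 screen, limit read from the data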
# Starred values were filed as active, the others as inactive; . = no result shown. Shown are actives, neighbours in structure and some others; about 2.4% of the full set was active somewhere.
SMILES,PP5 inh,PP1 counter,PREPL inh,NadD inh,Rpn11 block,PP1 inh confirm,PP5 counter
Cc1ccc(S(=O)(=O)N2CCC(=O)N(C(COCc3cccc(C(F)(F)F)c3)Cc3ccccc3)CC2)cc1 (centres undefined),7.3,20.1*,15.6,-1.9,-0.5,2.7,-1.3
Cc1nnc(NC(=O)c2ccc(S(=O)(=O)N3CC(C)CC(C)C3)cc2)o1 (centres undefined),1.2,22.5*,-1.4,8.7,-4.3,8.1,0.5
O=C(Nc1ccc(Cl)cc1F)C1CC(=O)N(Cc2ccco2)C1 (centres undefined),.,.,.,-1.1,5.3,.,.
COc1ccc(-c2cn(CCC(=O)O)c(C)n2)cc1,0.9,-1.4,-0.8,0.5,-6.6,.,.
CC(C)C(=O)NC(c1cccs1)c1cc([N+](=O)[O-])c2cccnc2c1O (centres undefined),1.0,25.9*,-0.3,9.4,37.7,16.5*,7.8
COC(=O)N/N=C/c1cc(N=Nc2ccccc2Cl)ccc1O,-0.4,18.9*,22.3,1.7,9.5,24.8*,0.5
C[C@H](CO)N1C[C@H](C)[C@@H](CN(C)S(=O)(=O)c2cn(C)cn2)Oc2cc(Br)ccc2S1(=O)=O,.,.,.,6.7,-0.3,.,.
CCOC(=O)c1sc(NC(=O)Nc2ccccc2F)nc1C,-0.2,6.8,0.6,4.4,-5.4,.,.
CCCC(=O)OCC1CN(Cc2ccco2)S(=O)(=O)c2c(F)cccc2O1 (centres undefined),.,.,.,2.0,4.0,.,.
Cc1ccc(C)c(S(=O)(=O)N2CCC(c3nc4c(nnn4Cc4ccc(F)cc4)c(=O)[nH]3)CC2)c1,4.0,18.2*,-16.8,17.4,-8.4,6.6,1.0
O=C(NCCS(=O)(=O)NCc1ccccn1)c1ccccc1,0.8,-2.7,-2.4,-2.8,-2.1,.,.
COc1cc(Cn2c(N)c(C#N)c3nc4ccccc4nc32)cc(OC)c1,6.1,18.1*,11.9,0.5,10.9,8.2,5.5
COc1cccc(/C=N/Nc2ncnc(Cl)c2N)c1O,-0.7,25.6*,8.1,-4.8,-3.6,32.5*,-2.5
O=C(O)C1C2CCC(O2)C1C(=O)NCCC1=CCCCC1 (centres undefined),69.0*,60.7*,-4.4,-5.9,4.9,31.2*,40.6*
Cc1ccc(CNc2ccc3c(c2)ncn3C)cc1,3.0,-8.1,10.2,4.8,0.2,.,.
COc1ccc(-n2c(C)cc(/C=C3\SC(=O)NC3=O)c2C)cc1,0.4,9.8,-1.4,5.2,5.6,.,.
Cc1cccc(Nc2nc(NCc3ccco3)c3ccccc3n2)c1,10.3*,25.1*,28.9,16.9,-7.1,13.6,4.0
Cc1ccc(S(=O)(=O)N2CCN(C(C)C(=O)Nc3ccccc3-c3ccccc3)CC2)cc1 (centres undefined),-0.5,-0.2,20.2,-1.2,3.2,.,.
O=C(O)C1C2CCC(O2)C1C(=O)Nc1ccc(F)c(Cl)c1 (centres undefined),71.2*,65.7*,5.1,-6.4,6.4,10.5,18.8*
N#Cc1c(-c2ccco2)cc(-c2cccnc2)nc1N,1.6,28.3*,19.2,16.8,-35.0,5.9,1.4
c1ccc(COc2ccc(-c3cc4nc(NCCN5CCOCC5)ccn4n3)cc2)cc1,.,.,.,-6.2,20.2,.,.
CC(C)c1ccc([C@@H]2O[C@H](CCc3ccccc3)CC3=C2C(=O)OC(C)(C)O3)cc1,.,.,.,-0.2,.,.,.
NC(=O)CC(NC(=O)Cc1ccc(Br)cc1)c1ccc(NCCc2ccc(F)cc2)c([N+](=O)[O-])c1 (centres undefined),1.0,18.3*,-102.7,-4.4,38.4,25.2*,-1.8
COc1ccc(S(=O)(=O)N(C)CC(=O)N2CCN(Cc3ccccc3)CC2)cc1C,1.9,-1.1,11.3,-1.4,2.7,.,.
CCCCC1=CC2=CC(=O)C(C)(OC(=O)CC)C(=O)C2=CN1CCc1c[nH]c2ccccc12 (centres undefined),1.5,20.4*,37.9,14.9,12.3,3.4,8.0
Cc1cc(C(=O)CN2C(=O)C(=O)N(C3CCCC3)C2=O)c(C)n1CCc1ccc(F)cc1,0.2,17.6*,13.9,13.5,9.6,5.8,-4.8
Cc1ccc(C)c(N2CCN(S(=O)(=O)c3ccc4[nH]c(=O)ccc4c3)CC2)c1,1.2,12.4,2.9,7.8,-7.1,.,.
